Source: PubChem
This is a sample that favours compounds with a hit; in the whole collection about 6.6% have one here.
Beta cell apopt – beta cell apoptosis inhibition; INS-1E cytokine-induced death, ATP luminescence, 48 h; percent of positive-control rescue, neutral wells zero; protection from apoptosis, % (test concentration not listed); hit rate 0.8% among 300,000; AID 435005;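 active = Every replicate reaches about 75%, or at least half do and their mean reaches it too, limit read from the data; inconclusive = At least half of replicates reach the limit but their mean does not; inactive = Under half of replicates reach the limit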;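 note: higher means more ATP so stronger rescue from cytokine killing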
Mdm2 MdmX PPI – human Mdm2/MdmX binding inhibition | O15151+Q00987 | SaOS-2 split-luciferase Mdm2/MdmX complementation, luminescence | inhibition, % at 8 µM | hit rate 3% among 330,000;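 active = inhibition of at least 50% at 8 µM in the primary screen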
Target sequence (O15151 whole entry, looked up): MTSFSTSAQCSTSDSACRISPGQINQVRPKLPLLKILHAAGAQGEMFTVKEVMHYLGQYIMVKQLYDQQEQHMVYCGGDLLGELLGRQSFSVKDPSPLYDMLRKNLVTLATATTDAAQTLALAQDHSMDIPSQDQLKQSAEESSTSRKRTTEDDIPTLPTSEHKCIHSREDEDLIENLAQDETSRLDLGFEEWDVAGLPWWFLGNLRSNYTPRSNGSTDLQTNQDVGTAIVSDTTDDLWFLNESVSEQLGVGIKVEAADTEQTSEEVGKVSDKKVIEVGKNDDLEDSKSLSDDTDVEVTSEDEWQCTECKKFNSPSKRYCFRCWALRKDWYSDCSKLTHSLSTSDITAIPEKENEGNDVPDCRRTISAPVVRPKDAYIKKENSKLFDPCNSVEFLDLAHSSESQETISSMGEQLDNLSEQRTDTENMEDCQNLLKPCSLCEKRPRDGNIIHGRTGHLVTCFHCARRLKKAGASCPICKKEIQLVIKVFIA
Target sequence (Q00987 whole entry, looked up): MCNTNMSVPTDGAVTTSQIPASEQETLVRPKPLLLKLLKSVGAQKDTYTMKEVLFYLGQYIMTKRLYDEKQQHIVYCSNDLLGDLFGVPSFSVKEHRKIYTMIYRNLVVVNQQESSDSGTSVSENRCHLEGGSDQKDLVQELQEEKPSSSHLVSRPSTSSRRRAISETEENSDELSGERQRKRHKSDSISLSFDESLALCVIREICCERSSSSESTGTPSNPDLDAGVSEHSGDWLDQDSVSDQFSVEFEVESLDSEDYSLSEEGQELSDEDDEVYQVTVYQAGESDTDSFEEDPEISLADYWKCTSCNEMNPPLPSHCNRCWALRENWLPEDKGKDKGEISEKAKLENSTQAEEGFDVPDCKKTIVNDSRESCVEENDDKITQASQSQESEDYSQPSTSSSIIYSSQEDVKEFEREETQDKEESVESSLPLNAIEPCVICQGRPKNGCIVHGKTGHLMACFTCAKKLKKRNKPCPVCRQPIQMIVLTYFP
Gli-Sufu antag – Gli-Sufu pathway antagonism; inhibition, % at 5 µM; hit rate 0.74% among 340,000; Sufu-KO-LIGHT fibroblasts, Gli luciferase reporter luminescence;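 active = inhibition above about 55%, limit read from the data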
CSC inhib – cancer stem cell inhibition; cancer stem cell-like cells viability, luminescence; inhibition, % at 7.5 µM; hit rate 1.1% among 300,000; in the data active = inhibition above about 75%; inconclusive = no clear call, values can overlap the other calls; tested in HMLE shEcad cells
MPTP block – permeability transition pore inhibition; inhibition, % at 10 µM; AID 602449; isolated mouse mitochondria, Ca2+ swelling absorbance, 30 min; hit rate 1.4% among 360,000;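 active = inhibition of 50% or more, scaled per plate between neutral and stimulator controls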
NR3A LBD binder – NR3A (human) ligand-binding domain modulation; AID 1259313; NR3A LBD differential scanning fluorimetry, Tm shift; 0% = protein alone, 100% = glycine-bound protein; Tm shift relative to glycine control, % at 25 µM; hit rate 2.5% among 340,000;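 active = melting temperature shift of at least 10% of the positive control shift, at one fixed dose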
Mdm2-MdmX conf – human Mdm2/MdmX binding inhibition, confirmed. luminescent assay. hit rate 55% among 10,000. shares compounds with Mdm2 MdmX PPI. inhibition, % at 8 µM. AID 489028; in the data active = inhibition above about 40%
FLuc counter – full-length luciferase inhibition in Mdm2/MdmX counter-screen; inhibition, % at 8 µM; shares compounds with Mdm2 MdmX PPI; hit rate 77% among 6,200; SaOS-2 full-length luciferase counterscreen, luminescence;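 active = mean inhibition at 8 µM reaching about 37%, which flags the compound as non-specific, limit read from the data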;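 note: p53-null SaOS-2 cells with luciferase driven by a doxycycline-inducible promoter; compound on cells about two nights before reading with doxycycline added after day one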
Of the large screens only hits and unclear results are named; the others gave an inactive call (follow-up assays come after a bar, where shown); ! = a repeat was not active.

C[C@H]1CN=C(Nc2ccccc2)N1CCC1CCCC1	none
Cc1ccccc1C(=O)Nc1ccc2c(c1)CCCN2C(=O)c1cccs1	Mdm2 MdmX PPI 84 | Mdm2-MdmX conf 68 | FLuc counter 40
Cc1ccc(/C=C/C(=O)c2c(C)cc(C)[nH]c2=O)cc1	Mdm2 MdmX PPI 70 (no result: Beta cell apopt, CSC inhib) | Mdm2-MdmX conf 45 | FLuc counter 51
Cc1ccc(S(=O)(=O)CCc2nc3ccccc3n2CCC#N)cc1	Mdm2 MdmX PPI 61.9 | Mdm2-MdmX conf inactive | FLuc counter inactive
Cc1ccc(-c2cc(C(=O)N3CCN(c4ccccc4O)CC3)c3ccccc3n2)cc1	Mdm2 MdmX PPI 57 | Mdm2-MdmX conf inactive
COc1ccc(-c2ncncc2-c2csc(C)n2)c(O)c1OC	none
N/C(=C\C(=O)c1cc(Cl)ccc1O)C(Cl)(Cl)Cl	Mdm2 MdmX PPI 95, CSC inhib 85 | Mdm2-MdmX conf 57 | FLuc counter 54
CC(C)(C)OC(=O)C[C@H]1C/C=C\C[C@H](CC(=O)NCCO)C(=O)NC[C@H](c2ccccc2)OC1=O	none (no result: CSC inhib)
CC1CCCC(NC(=O)C2CCN(S(=O)(=O)c3cccc4nonc34)CC2)C1C (centres undefined)	none
O=C(c1ccco1)N1CCN(c2ncnc3c2[nH]c2ccc(Br)cc23)CC1	none (no result: Beta cell apopt, Mdm2 MdmX PPI, CSC inhib)
CN1C(=O)/C(=C/c2cn(CC(=O)N3CCCCC3)c3ccccc23)c2ccccc21	Mdm2 MdmX PPI 52 (no result: Gli-Sufu antag, MPTP block, NR3A LBD binder) | Mdm2-MdmX conf inactive
COc1ccc(-c2cccc(-c3cc(=O)oc4cc5c(cc34)OCO5)c2)cc1	Mdm2 MdmX PPI 54 (no result: Beta cell apopt, CSC inhib) | Mdm2-MdmX conf inactive
O=C(CC(=O)c1ccccc1)CC(O)(C=Cc1ccccc1)c1ccccc1 (centres undefined)	none (no result: Beta cell apopt, Mdm2 MdmX PPI, CSC inhib)
C/C(O)=C(\C#N)c1nc2ccccc2[nH]1	none
CC(C)(C)NC(=O)c1cc(-c2ccccc2)n[nH]1	none
CN(C)CCC(=O)N1c2ccccc2Sc2ccc(Cl)cc21	none
CCN(C(=O)c1cnc(NC(C)C)cc1C(F)(F)F)c1ccc(Cl)cc1	none (no result: Beta cell apopt)
O=[N+]([O-])c1ccc(S(=O)(=O)c2cccc(C(F)(F)F)c2)nc1	Mdm2 MdmX PPI 95 | Mdm2-MdmX conf 100 | FLuc counter inactive
Cc1cccc(C(=O)O/N=C(\N)c2ccc(Cl)cc2)c1	Mdm2 MdmX PPI 51, NR3A LBD binder 11 | Mdm2-MdmX conf inactive
CN(C)CCn1c(=N)n(CC(O)c2ccc(Cl)c(Cl)c2)c2ccccc21 (centres undefined)	Mdm2 MdmX PPI 70.6 | Mdm2-MdmX conf 55.0 | FLuc counter 73.8
Cc1nn(-c2ccccc2)c(C)c1C(=O)OC(C)C(=O)NC1CCCCC1C (centres undefined)	none (no result: CSC inhib)
CCN(CC)CCOC(=O)c1ccc(N/C=C(/C#N)c2nc(-c3cccc(OC)c3)cs2)cc1	Mdm2 MdmX PPI 61 | Mdm2-MdmX conf inactive
CNC(=O)CN(c1cc(OCCOC)c(Cl)cc1Cl)S(=O)(=O)c1ccc(OC)cc1	Mdm2 MdmX PPI 56.5 | Mdm2-MdmX conf 48.1 | FLuc counter 79.3
COc1cccc(CNC(=O)C2CCC(CNc3nc(=S)[nH]c4ccccc34)CC2)c1 (centres undefined)	Mdm2 MdmX PPI 61 | Mdm2-MdmX conf inactive
Clc1ccc(CSc2nnc(-c3ccc4c(c3)OCO4)o2)cc1	none
CCCc1nnc(NC(=O)CCS(=O)(=O)Cc2ccccc2)s1	Mdm2 MdmX PPI 57 | Mdm2-MdmX conf inactive
Cn1c(=O)c2[nH]c(CCCCCCCc3nc4ccccc4[nH]3)nc2n(C)c1=O	none (no result: Beta cell apopt, Mdm2 MdmX PPI, CSC inhib)
O=C(NCC1COc2ccccc2O1)c1ccc(F)c(S(=O)(=O)N2CCOCC2)c1 (centres undefined)	none (no result: Beta cell apopt, CSC inhib)
O=c1c2ccccc2nnn1CSc1nnc(-c2cccs2)n1Cc1ccccc1	Mdm2 MdmX PPI 61 | Mdm2-MdmX conf 49 | FLuc counter 72
CCCCn1c(O)c(/C=C2\C=Nc3ccccc32)c(=O)[nH]c1=O	none
O=C(Nc1cccc2ccccc12)NC1Cc2ccccc2C1	Mdm2 MdmX PPI 79 | Mdm2-MdmX conf inactive
COc1ccc(-c2cc(C(=O)N3CCN(c4ccccc4O)CC3)c3ccccc3n2)cc1OC	Mdm2 MdmX PPI 65 | Mdm2-MdmX conf inactive
Cc1c(NC(=S)NC(=O)c2ccc(-c3ccc(Cl)cc3)o2)cccc1C(=O)O	none (no result: CSC inhib)
Cc1cc[n+](Cc2ccc([N+](=O)[O-])cc2)cc1	none
COc1cc(OC)c(/C=N/NC(=O)c2ccc(NC(C)=O)cc2)cc1Br	none (no result: Beta cell apopt, CSC inhib)
CN(C)CCCNc1cc(C(C)(C)C)nc2c(-c3ccccc3)cnn12	Beta cell apopt 113, Mdm2 MdmX PPI 100, CSC inhib 99 | Mdm2-MdmX conf 52 | FLuc counter 72
COc1cccc(-c2nn(C)c3sc(C(=O)NCc4ccc(C)cc4)cc23)c1	none
C#CCOCCOCCOCCNc1nc(N2CCN(C(=O)CCCCCCCCCCNC(=O)[C@@H](CCC(=O)O)n3cc(CCCCCN)nn3)CC2)nc(N2CCN(C(=O)CCCCCCCCCCNC(=O)[C@H](CCCCN)n3cc(C[C@@H](C)CC)nn3)CC2)n1	none
Oc1ccccc1N=Cc1c(O)ccc2oc3c(c12)CCCC3	Mdm2 MdmX PPI 51.9 | Mdm2-MdmX conf 43.6 | FLuc counter 71.7
COc1ccc(OC)c(C=NNC(=O)c2ccc(NS(=O)(=O)c3cccs3)cc2)c1	none
CCCCCCCCCCCCCCCC[n+]1ccc(/C=N/O)cc1	Beta cell apopt 123, Mdm2 MdmX PPI 97, Gli-Sufu antag 73, CSC inhib 100, NR3A LBD binder 25 | Mdm2-MdmX conf 100 | FLuc counter inactive
C=CCOC(=O)C1=C(C)NC(SCC(=O)N(CC)CC)=C(C#N)C1c1ccco1 (centres undefined)	none
COc1ccc(/C=N/Nc2nc(Nc3ccccc3)nc(N3CCCC3)n2)cc1[N+](=O)[O-]	Mdm2 MdmX PPI 97, NR3A LBD binder 26 (no result: Beta cell apopt) | Mdm2-MdmX conf 92 | FLuc counter 61
COc1ccc2c(c1)c1nc3n(c(=O)c1n2CC(=O)Nc1cc(C)[nH]n1)CCS3	Mdm2 MdmX PPI 67 (no result: Gli-Sufu antag, MPTP block, NR3A LBD binder) | Mdm2-MdmX conf 59 | FLuc counter 101
Cc1cccc(NC(=O)c2cccc(S(=O)(=O)N3CCc4ccccc4C3)c2)n1	none
Cc1cccc(C(=O)O/N=C(\N)c2ccc(Br)cc2)c1	Mdm2 MdmX PPI 51 | Mdm2-MdmX conf inactive
CN(C)S(=O)(=O)c1ccc(C(=O)Nc2nnc(-c3ccc4c(c3)CCCC4)o2)cc1	Mdm2 MdmX PPI 60.4 | Mdm2-MdmX conf inactive
C=CCn1cc(/C=C/c2cc[n+](C)cc2)c2ccccc21	Beta cell apopt 80, Mdm2 MdmX PPI 65, Gli-Sufu antag 66 | Mdm2-MdmX conf 42 | FLuc counter 76
CC(=O)C1=C(O)C(=CC=Cc2ccccc2)OC1=O	none (no result: Beta cell apopt, Mdm2 MdmX PPI, Gli-Sufu antag, CSC inhib, NR3A LBD binder)
O=C(Nc1nnc(-c2ccc3c(c2)CCCC3)o1)c1ccc(Cl)cc1Cl	Mdm2 MdmX PPI 50.6 | Mdm2-MdmX conf inactive
